A selection: hits, their analogues and other compounds. The true share with any hit is near 27%.
CYP2C9 inh: blockers of cytochrome P450 2C9 activity – biochemical, luminescence, ADME assay, primary screen; P11712; CYP2C9 Supersomes, luciferin-H conversion; inhibition, % at 5 µM; actives 20% (n = 96,000);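 active means blocking of liver enzyme CYP2C9 beyond about 50% at 5 µM, limit read from the data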
Cav3 T inh: Cav3.2 calcium influx blockers – cell-based, Fluo-4 calcium fluorescence, FDSS, MLSMR library, primary screen. Voltage-dependent T-type calcium channel subunit alpha-1H (Homo sapiens), O95180. Cav3.2-expressing cells; hits give low values. B-score at 10 µM. actives 4% (n = 100,000). AID 449739, 2010;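 active means single-dose well whose peak fluorescence ratio is a statistical outlier from its plate by either plate-standardised score or position-corrected B-score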
Target sequence (O95180 whole entry, looked up): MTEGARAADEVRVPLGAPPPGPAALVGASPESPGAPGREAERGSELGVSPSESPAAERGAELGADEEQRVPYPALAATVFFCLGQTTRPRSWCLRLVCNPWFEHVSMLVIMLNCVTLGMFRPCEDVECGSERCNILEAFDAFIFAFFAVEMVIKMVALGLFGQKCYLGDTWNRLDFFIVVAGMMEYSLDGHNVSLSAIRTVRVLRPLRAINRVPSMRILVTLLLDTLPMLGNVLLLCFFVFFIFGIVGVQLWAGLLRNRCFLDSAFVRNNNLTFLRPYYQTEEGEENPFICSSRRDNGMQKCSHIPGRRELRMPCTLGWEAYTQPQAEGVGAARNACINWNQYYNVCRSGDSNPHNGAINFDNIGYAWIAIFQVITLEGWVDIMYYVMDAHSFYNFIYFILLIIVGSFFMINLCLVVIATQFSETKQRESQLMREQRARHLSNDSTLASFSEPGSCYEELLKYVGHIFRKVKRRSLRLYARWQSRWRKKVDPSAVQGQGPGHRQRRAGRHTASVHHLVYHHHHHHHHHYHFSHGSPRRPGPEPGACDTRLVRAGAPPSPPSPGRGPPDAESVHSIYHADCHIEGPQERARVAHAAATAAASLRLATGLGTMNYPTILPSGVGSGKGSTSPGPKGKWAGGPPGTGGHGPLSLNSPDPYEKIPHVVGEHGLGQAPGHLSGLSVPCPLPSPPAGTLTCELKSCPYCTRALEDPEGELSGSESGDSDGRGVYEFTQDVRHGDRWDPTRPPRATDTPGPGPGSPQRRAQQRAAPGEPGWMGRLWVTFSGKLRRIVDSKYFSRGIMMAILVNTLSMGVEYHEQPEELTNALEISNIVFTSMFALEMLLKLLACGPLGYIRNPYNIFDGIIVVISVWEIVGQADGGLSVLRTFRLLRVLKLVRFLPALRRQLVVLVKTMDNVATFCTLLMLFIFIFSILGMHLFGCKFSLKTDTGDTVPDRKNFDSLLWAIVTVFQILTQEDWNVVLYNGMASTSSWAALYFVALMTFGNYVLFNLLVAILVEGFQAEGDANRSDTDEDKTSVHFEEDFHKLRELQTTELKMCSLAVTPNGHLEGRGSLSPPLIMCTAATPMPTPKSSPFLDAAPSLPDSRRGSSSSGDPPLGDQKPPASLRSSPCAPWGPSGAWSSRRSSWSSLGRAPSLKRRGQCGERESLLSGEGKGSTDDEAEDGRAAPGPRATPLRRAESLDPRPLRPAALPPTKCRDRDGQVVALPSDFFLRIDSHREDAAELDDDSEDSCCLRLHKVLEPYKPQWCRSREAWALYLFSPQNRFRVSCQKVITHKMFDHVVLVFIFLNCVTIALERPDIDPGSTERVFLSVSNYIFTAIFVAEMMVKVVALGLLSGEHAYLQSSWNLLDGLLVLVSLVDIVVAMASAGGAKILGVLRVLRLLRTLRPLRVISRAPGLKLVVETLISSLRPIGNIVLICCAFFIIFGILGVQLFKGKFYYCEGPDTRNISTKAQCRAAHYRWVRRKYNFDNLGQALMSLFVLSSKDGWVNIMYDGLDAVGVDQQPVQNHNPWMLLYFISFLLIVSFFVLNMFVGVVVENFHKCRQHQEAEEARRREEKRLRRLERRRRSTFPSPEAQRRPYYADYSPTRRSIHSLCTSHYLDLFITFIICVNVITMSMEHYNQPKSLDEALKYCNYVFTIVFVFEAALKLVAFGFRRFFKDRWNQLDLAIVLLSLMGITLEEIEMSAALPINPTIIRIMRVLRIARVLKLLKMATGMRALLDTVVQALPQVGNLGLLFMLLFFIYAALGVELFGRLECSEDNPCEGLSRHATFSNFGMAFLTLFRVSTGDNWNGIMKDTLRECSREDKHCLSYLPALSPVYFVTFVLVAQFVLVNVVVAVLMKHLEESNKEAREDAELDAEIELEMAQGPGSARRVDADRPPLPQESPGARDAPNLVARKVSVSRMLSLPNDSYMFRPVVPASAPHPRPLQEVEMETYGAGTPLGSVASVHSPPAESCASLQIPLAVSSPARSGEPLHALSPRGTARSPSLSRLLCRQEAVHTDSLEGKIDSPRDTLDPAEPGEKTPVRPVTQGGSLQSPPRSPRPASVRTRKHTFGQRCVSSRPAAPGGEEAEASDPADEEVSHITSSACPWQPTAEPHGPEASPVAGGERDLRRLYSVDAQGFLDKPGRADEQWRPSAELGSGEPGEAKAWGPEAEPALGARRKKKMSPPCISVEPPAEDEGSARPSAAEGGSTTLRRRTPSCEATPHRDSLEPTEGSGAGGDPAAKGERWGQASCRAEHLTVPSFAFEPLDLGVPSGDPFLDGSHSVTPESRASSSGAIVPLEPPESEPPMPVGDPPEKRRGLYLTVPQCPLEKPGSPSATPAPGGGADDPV
CYP2C19 inhib: blockers of cytochrome P450 2C19 activity – biochemical, luminescence, ADME assay, primary screen; P33261; CYP2C19 Supersomes, luciferin-H EGE luminescence, 30 min; inhibition, % at 5 µM; actives 21% (n = 96,000); AID 778, 2007;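 active means CYP2C19 inhibition above a set limit at 5 µM in the primary screen, cut at about 50% in these data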;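 further: plate controls were negative control wells for no effect and 2.5 mM tranylcypromine positive control for full effect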
CYP2C19 activ: human CYP2C19 activators, primary screen, biochemical, luminescence. 96,000 tested, under 10 active. AID 1025, 2008. Cytochrome P450 2C19 (Homo sapiens), P33261. activation factor at 5 µM. recombinant CYP2C19, luciferin-H EGE luminescence; hits give high values; 0 = fully inhibited enzyme, 1 = untreated enzyme;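 active means activation factor of at least 2 at 5 µM in the primary screen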;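 further: 0 = wells with 2.5 mM tranylcypromine and 1 = vehicle-only wells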
CYP2C9 act: human CYP2C9 activators, primary screen, biochemical, luminescence. Cytochrome P450 2C9 (Homo sapiens), P11712. recombinant CYP2C9, luciferin-H conversion; hits give high values; factor 1 = untreated enzyme, 0 = blocked. activation factor at 5 µM. actives 1.4% (n = 96,000);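 active means activation factor of 2 or more for CYP2C9 at a 5 µM dose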;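 further: 0 = sulfaphenazole-blocked wells and 1 = vehicle-only wells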
Pyk2 oligo antag: antagonists of Pyk2 self-association, primary screen, Q293 cells, FERM NanoBiT luminescence, HTS | hits give low values | z-score (the deposit names both 25 µM and 10 µM) | actives 0.83% (n = 99,000) | AID 1347419, 2020;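 active means Z-score of -3 or lower, scaled per plate to the spread of control and sample wells; inactive means z-score above -3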;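 further: negative z-score means lost luminescence so less FERM oligomerization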
Starred values were filed as active, the others as inactive; . = no result given.

SMILES	CYP2C9 inh	Cav3 T inh	CYP2C19 inhib	CYP2C19 activ	CYP2C9 act	Pyk2 oligo antag
CCc1nnc(NC(=O)C2Cc3ccccc3CN2S(=O)(=O)c2c(C)c(C)cc(C)c2C)s1 (centres undefined)	61.4*	-3.52	37.0	0.6	0.4	-1.88
O=C(CCNS(=O)(=O)c1ccc(Br)s1)NC1CCCC1	-108.2	0.587	13.1	0.9	2.1*	-0.75
COC(=O)c1c(C)oc2ccc(OC(=O)c3cccs3)cc12	85.1*	-0.0244	-0.9	1	0.1	0.98
OCCn1c(Cl)nc2ccccc21	.	-0.343	.	.	.	0.95
CC(=O)C1C(c2ccccc2OC(F)F)NC(=O)NC1(O)C(F)(F)F (centres undefined)	14.3	.	0.9	1	0.9	.
CC12CCC(C(=O)N3CCCCCC3)(OC1=O)C2(C)C (centres undefined)	-3.6	-0.214	-10.0	1.1	1	-0.55
O=C1NC2(CCCCC2)C(=O)N1c1ccccc1	10.5	0.912	22.0	0.8	0.9	-0.08
Cn1c(=O)cc(NCc2ccccc2)[nH]c1=O	-10.4	0.326	-15.5	1.2	1.1	-0.17
COc1cccc(NC(=O)Cc2cn(C)c3ccccc23)c1	-280.6	-4.5*	33.0	0.7	3.8*	-0.18
Clc1cccc(Cl)c1/C=C/c1nc2ccccc2[nH]1	84.3*	-3.38	32.0	0.7	0.2	-2.27
CCCCN(CC)C(=O)Cn1c(=O)sc2ccccc21	3.8	0.00281	43.5	0.6	1	-0.22
CC1CCN(C(=O)CCCOc2cc(=O)n(C)c3ccccc23)CC1	-27.2	-0.0635	50.3*	0.5	1.3	-0.79
CCOC(=O)C1=C(O)/C(=C/c2cc(OC)c(OC)c(OC)c2)N=C1C	3.1	2.45	-1.5	1	1	0.52
Cc1nn(CCC(=O)NNC(=S)NCC(C)C)c(C)c1Br	91.1*	0.062	62.7*	0.4	0.1	1.58
CSCCC(NC(=O)c1ccco1)C(=O)OCC(=O)Nc1sccc1C#N (centres undefined)	78.1*	.	55.3*	0.4	0.2	.
COC(=O)[C@@H]1C[C@@]2(O)[C@@H](O)[C@@H](O)[C@@H](O)C[C@H]2N1Cc1ccc(Cl)cc1	.	0.73	.	.	.	.
OCCNc1nc(Nc2cc(Cl)ccc2OC2CCCC2)nc(N2CCCC2)n1	.	-0.0998	.	.	.	.
COc1ccc(C2(C(=O)NCc3ccco3)CCCC2)cc1OC	-2.8	0.559	23.3	0.8	1	0.56
O=C(Nc1cc(C(F)(F)F)ccc1N1CCOCC1)c1ccc2ccccc2n1	59.6*	-1.54	31.3	0.7	0.4	-1.16
C=CC1CN(C(=O)OCC(Cl)(Cl)Cl)C2CC3c4ccc(OC)cc4NC3C3CC1C2CO3 (centres undefined)	.	-0.64	.	.	.	.
Cc1nn(-c2ccccc2)c(C)c1C(=O)OCC(=O)NC(=O)NC1CCCC1	47.0	-1.16	29.9	0.7	0.5	-3.39*
Cc1ccc(C)c2c3c([nH]c12)-c1nonc1CC3	5.2	-1.58	17.1	0.8	0.9	0.32
O=C(Nc1ccc(C(=O)N2CCCC2)cc1)c1ccccc1F	13.7	-0.354	9.0	0.9	0.9	0.78
C#CCOc1ccc(Br)cc1/C=N/O	65.8*	-1.19	64.2*	0.4	0.3	-0.21
Cc1ccc(OCC(=O)Nn2cnnc2)c(Br)c1	.	-0.196	.	.	.	0.23
COC(=O)c1ccc2c(c1)C(C)(C)C(/C=C/c1ccccc1O)=[N+]2C	58.6*	-3.68*	41.8	0.6	0.4	-0.23
COc1ccc(C2N(S(=O)(=O)c3ccccc3)CCN2S(=O)(=O)c2ccc(C)cc2)cc1 (centres undefined)	64.6*	-2.32	85.7*	0.1	0.4	0.18
COc1ccc(Cn2c(-c3ccc(OC)cc3)nc3ccccc32)cc1	.	.	.	.	.	-0.38
CCN1CCc2c(C#N)c(N3CCOCC3)nc(NCCO)c2C1	2.4	-0.331	-2.7	1	1	-0.32
O=C(Nc1cc(C(F)(F)F)ccc1N1CCOCC1)c1cccs1	14.6	0.351	59.3*	0.4	0.9	-0.48
